Data from PubChem BioAssay.
Active and inactive are the calls of the source. Unless noted, how the calls were made is not given here.

Key:
[1] = test system: XIP peptide (Xip251-270) binding; experiment: XIP fragment 251-270 binding compounds – biochemical, small-molecule microarray, fluorescence 635/667 nm, 0.1 µg/mL protein, primary screen (AID 1182); settings: fluorescent protein binding, 635 nm, higher = more signal, called active from +8 up or from −8 down
XIP peptide (Xip251-270) = experiment: compounds binding XIP fragment 251-270 – biochemical, small-molecule microarray, fluorescence 635/667 nm, 0.5 µg/mL protein, primary screen (AID 1183); settings: fluorescence 635 nm, higher = more signal
[2] = blood-stage malaria parasite viability loss – strain 3D7, DAPI fluorescence, 100 nL, primary screen (AID 1184);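 further: parasites grown inside human red blood cells in medium with human serum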; settings: P. falciparum 3D7 growth, 3 d, higher = more signal
[3] = biological target: Homeobox protein Hox-A13 (Mus musculus) (UniProt Q62424); experiment: disruptors of Hoxa13 oligonucleotide interaction – biochemical, fluorescence polarization, labeled oligonucleotide, primary screen (AID 1185); settings: Hoxa13:DNA binding, 15 min, higher = more signal, called active from +8 up or from −8 down
Sequence of Homeobox protein Hox-A13 (Mus musculus) (Q62424 whole entry, looked up): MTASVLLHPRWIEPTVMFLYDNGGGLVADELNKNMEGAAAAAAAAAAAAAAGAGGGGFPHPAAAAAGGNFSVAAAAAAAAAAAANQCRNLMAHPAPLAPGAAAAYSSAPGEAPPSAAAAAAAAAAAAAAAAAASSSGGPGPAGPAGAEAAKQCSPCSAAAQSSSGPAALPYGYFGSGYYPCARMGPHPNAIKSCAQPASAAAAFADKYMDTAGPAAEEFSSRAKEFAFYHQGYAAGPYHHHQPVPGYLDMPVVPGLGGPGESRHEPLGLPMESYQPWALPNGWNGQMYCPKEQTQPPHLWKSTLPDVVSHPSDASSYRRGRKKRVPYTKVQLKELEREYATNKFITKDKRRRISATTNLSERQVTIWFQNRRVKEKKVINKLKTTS

[4] = blockers of DNA damage checkpoint Chk1 activation – imaging, HeLa, hydroxyurea, phospho-Chk1 antibody, percent positive cells, primary screen (AID 1186); settings: hydroxyurea-induced phospho-Chk1 immunofluorescence imaging, higher = more signal
[5] = blockers of DNA damage checkpoint Chk1 activation – imaging, HeLa, hydroxyurea, phospho-Chk1 nuclear intensity, primary screen (AID 1187); settings: hydroxyurea-induced phospho-Chk1 immunofluorescence imaging, higher = more signal

Structure (SMILES) | composite z-score [1] | composite z-score (XIP peptide (Xip251-270)) | z-score [2] | z-score [3] | z-score [4] | z-score [5]
CN(C)c1ccc(C(O)C2C=CC3C(=O)N(Cc4ccccc4)C(=O)C3N2n2cnnc2)cc1 (stereo not drawn) | 3 (inactive) | -0.23 | 0.736 | -0.863 (inactive) | -1.39 (inactive) | -1.58 (inactive)
O=C(NCCN1CCOCC1)[C@@H]1c2ccccc2C(=O)N(Cc2ccc(OC(F)(F)F)cc2)[C@H]1c1ccc(CO)cc1 | 0.441 (inactive) | -0.103 | -1.05 | -4.13 (inactive) | 0.0777 (inactive) | -0.117 (inactive)
COc1ccc(C(O)C2C=CC3C(=O)N(c4ccccc4)C(=O)C3N2Nc2ccc(C#N)cc2)cc1OCc1ccccc1 (stereo not drawn) | 0.496 (inactive) | 0.556 | -0.474 | 0.712 (inactive) | -0.405 (inactive) | -0.669 (inactive)
O=C1C2C=CC(C(O)c3c(F)cccc3Cl)N(Nc3ccc([N+](=O)[O-])cc3)C2C(=O)N1c1ccccc1 (stereo not drawn) | 1.03 (inactive) | 0.878 | -0.545 | -3.05 (inactive) | 0.982 (inactive) | 1.09 (inactive)
C[C@@H]1ON(c2ccc(I)cc2)[C@H](c2cccc(NC(=O)OCC3c4ccccc4-c4ccccc43)c2)[C@H]1C(=O)N1C(=O)OC[C@H]1Cc1ccccc1 | -0.283 (inactive) | 0.771 | -1.27 | 2.16 (inactive) | 0.095 (inactive) | 0.0287 (inactive)
[N-]=[N+]=Nc1ccccc1C[C@@]1(C(=O)NCc2ccccc2)N=C(c2ccc(OCCCO)cc2)O[C@@H]1c1ccccc1N=[N+]=[N-] | 1.46 (inactive) | 0.729 | -2.76 | -0.454 (inactive) | -0.747 (inactive) | -1.1 (inactive)
C=CCNC(=O)[C@H]1[C@@H]2C(=O)O[C@@H](c3ccccc3)[C@@H](c3ccccc3)N2[C@@H](c2ccc(OCCO)cc2)[C@]12C(=O)Nc1ccccc12 | 1.43 (inactive) | 0.57 | -0.541 | -5.26 (inactive) | 0.286 (inactive) | 0.595 (inactive)
COCCOC(=O)N1C(=O)[C@@]2(c3cc(C#CCC(C(=O)OC)C(=O)OC)ccc31)[C@H](C(N)=O)[C@H]1C(=O)O[C@H](c3ccccc3)[C@H](c3ccccc3)N1[C@@H]2c1ccc(O)cc1 | 0.896 (inactive) | 0.77 | -2.1 | 0.218 (inactive) | -0.0553 (inactive) | 0.0543 (inactive)
COCCOC(=O)N1C(=O)[C@@]2(c3cc(C#CCNC(N)=O)ccc31)[C@H](C(=O)Nc1nc3ccccc3s1)[C@H]1C(=O)O[C@H](c3ccccc3)[C@H](c3ccccc3)N1[C@@H]2c1ccccc1OCCO | 0.278 (inactive) | 0.634 | -1.78 | 2.01 (inactive) | -0.339 (inactive) | -0.644 (inactive)
CC(C)(C)N1CC=CC23O[C@@H]4C=CCOC(=O)[C@@H]4[C@H]2C(=O)N(CCO)[C@@H]3C1=O (stereo partly drawn) | 0.218 (inactive) | 0.57 | 0.885 | -3.33 (inactive) | 0.121 (inactive) | -0.307 (inactive)
CC1=C([C@H](O)CCc2ccccc2)[C@H](CO)n2c(=O)n(-c3ccccc3)c(=O)n2C1 | -0.611 (inactive) | 0.754 | 0.0483 | -2.24 (inactive) | -0.773 (inactive) | -0.906 (inactive)
O=C1NC(=O)C2C1C=CC(C(O)c1ccc(B(O)O)cc1)N2Nc1ccc(Cl)cc1Cl (stereo not drawn) | 0.185 (inactive) | -0.0187 | -0.195 | -4.45 (inactive) | 0.549 (inactive) | 0.367 (inactive)
C=CCOC(=O)[C@@H]1[C@H]2C(=O)O[C@H](c3ccccc3)[C@H](c3ccccc3)N2[C@H](c2ccc(OCCOC(=O)[C@H]3C[C@H]4C(=O)NCC(=O)N4[C@H]3c3cccc(OCCO)c3)cc2)[C@@]12C(=O)Nc1ccc(I)cc12 | 0.604 (inactive) | 0.794 | -1.9 | 0.337 (inactive) | -0.856 (inactive) | -1.2 (inactive)
CN(C)CCCNC(=O)[C@@]1(Cc2ccccc2I)c2ccccc2C(=O)N(C2CCCCC2)[C@H]1c1ccc(CO)cc1 | 0.645 (inactive) | 0.611 | -1.61 | 0.846 (inactive) | -0.332 (inactive) | -0.621 (inactive)
C=CC[C@@]1(C(=O)OC)N=C(c2ccc(OCCCO)cc2)O[C@@H]1c1ccccc1N=[N+]=[N-] | 0.741 (inactive) | 0.852 | -2.27 | -3.81 (inactive) | -0.312 (inactive) | 0.0948 (inactive)
C[C@]1(C(=O)O)c2ccccc2C(=O)N(Cc2cc(F)cc(C(F)(F)F)c2)[C@H]1c1ccc(CO)cc1 | 0.342 (inactive) | 0.778 | 0.832 | -1.83 (inactive) | 0.117 (inactive) | 0.239 (inactive)
CCCNC(=O)[C@@]1(Sc2ccc(C)cc2)CC(=O)N(Cc2ccccc2Cl)[C@@H]1c1ccc(CO)cc1I | 0.263 (inactive) | 0.157 | -0.0495 | -2.99 (inactive) | 0.242 (inactive) | 0.677 (inactive)

Structure (SMILES) | composite z-score [1] | composite z-score (XIP peptide (Xip251-270)) | z-score [2] | z-score [3] | z-score [4] | z-score [5]
COC(=O)[C@@]1(Cc2ccc(OC)cc2)[C@H]2c3cc(C(=O)N(C)C)[nH]c3C[C@H]2CN1C(=O)c1ccccc1 | 0.0849 (inactive) | -0.197 | -0.0305 | -2.93 (inactive) | -0.041 (inactive) | -0.309 (inactive)
C=CCOC(=O)[C@H]1[C@@H]2C(=O)O[C@@H](c3ccccc3)[C@@H](c3ccccc3)N2[C@@H](c2ccc(OCCOC(=O)[C@@H]3C[C@@H]4C(=O)N[C@@H](CCCCNC(C)=O)C(=O)N4[C@@H]3c3cccc(OCCO)c3)cc2)[C@]12C(=O)Nc1ccccc12 | 0.785 (inactive) | 0.824 | -1.55 | -0.0913 (inactive) | 0.321 (inactive) | 0.0173 (inactive)
COc1cc(CO)cc(I)c1O[C@H]1C=C(C(=O)NCCO)C[C@@H](NC2CCCCCC2)[C@@H]1O | 0.509 (inactive) | 0.649 | -3.18 | -7.19 (inactive) | -0.75 (inactive) | -1.01 (inactive)
C=CCNC(=O)[C@@H]1[C@H]2C(=O)O[C@H](c3ccccc3)[C@H](c3ccccc3)N2[C@H](c2ccc(OCCO)cc2)[C@@]12C(=O)Nc1ccc(C#CC3(O)CCCCCC3)cc12 | 1.02 (inactive) | 0.774 | -1.73 | -1.92 (inactive) | -0.0427 (inactive) | -0.271 (inactive)
CCCCCC1=C2CNC(CC(C)C)(C(=O)OC)C=C2C(C)C1=O (stereo not drawn) | 0.814 (inactive) | 0.176 | -0.282 | -8.08 (active) | 1.32 (inactive) | 0.856 (inactive)
O=C1[C@H]2C=C(I)[C@H](C[C@@H]2OCCCCCCO)[C@@]12CO2 | -0.0604 (inactive) | 0.77 | 1.09 | -3.09 (inactive) | -0.116 (inactive) | -0.124 (inactive)
COCCOC(=O)N1C(=O)[C@@]2(c3cc(C#CCCO)ccc31)[C@H](C(N)=O)[C@H]1C(=O)O[C@H](c3ccccc3)[C@H](c3ccccc3)N1[C@@H]2c1ccccc1OCCO | 1.47 (inactive) | 0.832 | -1.31 | -3.88 (inactive) | 0.0461 (inactive) | -0.303 (inactive)
Cc1ccccc1C(O)C1C=CC2C(=O)N(c3ccccc3)C(=O)C2N1Nc1ccccc1 (stereo not drawn) | 0.766 (inactive) | 0.889 | -0.189 | -2.86 (inactive) | -1.2 (inactive) | -1.11 (inactive)
C#CCN1[C@@H](Cc2ccccc2)C(=O)O[C@H](Cc2ccccc2)[C@@H]1/C=C/C1CC1 | -0.157 (inactive) | 0.5 | -1.18 | -0.571 (inactive) | -0.352 (inactive) | -0.267 (inactive)
CC(C)(C)N1CC=CC23O[C@@H]4/C=C\CCCOC(=O)C4[C@H]2C(=O)N(CCCCCO)[C@@H]3C1=O (stereo partly drawn) | 0.176 (inactive) | -1.03 | 1.91 | -4.34 (inactive) | 0.395 (inactive) | 0.144 (inactive)
COc1ccc(C(O)C2C=CC3C(=O)N(C)C(=O)C3N2N(c2ccccc2)c2ccccc2)cc1 (stereo not drawn) | 0.195 (inactive) | 0.512 | -0.459 | -6.57 (inactive) | 0.45 (inactive) | -0.508 (inactive)
O=C1C2C=CC(C(O)c3cccs3)N(Nc3ccc([N+](=O)[O-])cc3)C2C(=O)N1c1ccccc1 (stereo not drawn) | 0.396 (inactive) | -0.0032 | -0.965 | -4.16 (inactive) | -0.479 (inactive) | -0.779 (inactive)
CC=CC(O)C1C=CC2C(=O)NC(=O)C2N1Nc1ccc(Cl)cc1Cl (stereo not drawn) | -0.223 (inactive) | -0.186 | 0.179 | -3.78 (inactive) | 1.3 (inactive) | 1.22 (inactive)
COCCOC(=O)N1C(=O)[C@@]2(c3cc(C#Cc4ccc(OC)cc4)ccc31)[C@H](c1ccc(OCCO)cc1)N1[C@H](c3ccccc3)[C@H](c3ccccc3)OC(=O)[C@H]1[C@@H]2C(=O)NC[C@H](O)c1ccccc1 | 0.849 (inactive) | 0.713 | -1.66 | -0.532 (inactive) | 0 (inactive) | -0.0275 (inactive)
COC(=O)[C@@]1(Cc2ccccc2)[C@H]2c3cc(C(=O)N(C)C)n(CCSC(=N)N)c3C[C@H]2CN1C(=O)c1ccccc1 | -0.667 (inactive) | 0.903 | -0.118 | -3.8 (inactive) | 0.835 (inactive) | 0.849 (inactive)
NC(=O)NCC#Cc1ccc2c(c1)[C@]1(C(=O)N2)[C@H](c2ccc(OCCO)cc2)N2[C@H](c3ccccc3)[C@H](c3ccccc3)OC(=O)[C@H]2[C@@H]1C(=O)NC[C@H](O)c1ccccc1 | -0.133 (inactive) | 0.594 | -0.833 | -3.2 (inactive) | -0.261 (inactive) | -0.572 (inactive)
